# From PubChem
# Tb PGK inh: qHTS Assay to Find Inhibitors of Phosphoglycerate Kinase; Potency, µM (series often up to 57.5 µM), inactives show top-dose activity change, negative = inhibition, most hits filed as inhibitors; PGK/GAPDH coupled, Kinase-Glo luminescence, 60 min; Phosphoglycerate kinase, glycosomal (Trypanosoma brucei brucei), P07378; 380,000 tested, 0.043% active; further: potency means the concentration at half of the fitted maximal effect; on the % scale 0 is the no-effect control and ±100 the full control effect; nearly all actives have a fitted effect of over 60% in size
#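 Luminescent ATP detection (Kinase-Glo Plus) follows a 60-minute room-temperature incubation, with wells lacking PGK as controls. Buffer: 100 mM TEA (pH 7.6), 5 mM MgCl2, 0.01% Tween-20. Coupling enzyme GAPDH (100 nM final) supplies unstable 1,3-BPG in-well.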
# Vif-A3G inh: qHTS for Inhibitors of Vif-A3G Interactions: qHTS. DNA dC->dU-editing enzyme APOBEC-3G (Homo sapiens), Q9HC16. HeLa A3G-eYFP + Vif (tagged APOBEC3G with the HIV-1 protein that degrades it), YFP fluorescence, overnight. Potency, µM (highest dose often 46.1 µM), without a hit: at the highest dose activity, negative = active, hits mostly inhibitors. 410,000 tested, 0.076% active. AID 602310, 2012; further: potency means the concentration at half of the fitted maximal effect; on the % scale 0 is the no-effect control and ±100 the full control effect; nearly all actives have a fitted effect of over 60% in size
#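 Read-out is eYFP fluorescence (Ex 488/Em 500-530) from Vif-expressing HeLa A3G-eYFP cells; more signal means A3G escaped Vif-mediated degradation. Cells plated overnight, compound pinned in, incubated overnight at 37 deg C.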
# LDHA block: qHTS assay for inhibitors of human lactate dehydrogenase | activity change, % (values are at about 110 or 230 µM) | purified LDHA, NADH/diaphorase-resazurin fluorescence; active compounds read low | AID 1347041, 2019 | L-lactate dehydrogenase A chain (Homo sapiens), P00338 | 480,000 tested, 0.15% active; in the data active means activity change below about -30%; inconclusive means mostly about -25% to -30%;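 further: plate controls were DMSO wells for no effect and wells without enzyme for full effect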
#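 Remaining NADH was detected by diaphorase (0.133 mg/mL) converting 37 µM resazurin to fluorescent resorufin, read at 0 and 20 minutes. The preceding 5-minute room-temperature reaction used 2 nM LDHA, 0.2 mM sodium pyruvate and 0.06 mM NADH at pH 7.4.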
# Vif-A3F inh: qHTS for Inhibitors of Vif-A3F Interactions: qHTS; HeLa A3F-eYFP + Vif (tagged APOBEC3F with the HIV-1 protein that degrades it), YFP fluorescence increase; Potency, µM (series often up to 46.1 µM), inactives show at the top dose activity, negative = active; 390,000 tested, 0.2% active; AID 602313, 2012; further: potency means the concentration at half of the fitted maximal effect; % of control where 0% means no effect; nearly all actives have a fitted effect of over 65% in size
#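 HeLa cells stably expressing Vif plus C-terminally eYFP-tagged A3F were seeded, incubated overnight at 37 deg C, dosed with compound, incubated overnight again at 37 deg C. Yellow fluorescence (Ex 488/Em 500-530) reported blocked Vif-mediated A3F-eYFP degradation.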
# mIDH1 inhibitor: qHTS for Inhibitors of mutant isocitrate dehydrogenase 1 (IDH1): qHTS. Isocitrate dehydrogenase [NADP] cytoplasmic (Homo sapiens), O75874. IDH1-R132H enzyme, NADPH consumption, diaphorase/resazurin fluorescence. Potency, µM (series often up to 76.6 µM), without a hit: at the highest dose activity change, negative = inhibition, hits mostly inhibitors. 390,000 tested, 0.093% active; further: potency means the concentration at half of the fitted maximal effect; on the % scale 0 is the no-effect control and ±100 the full control effect; nearly all actives have a fitted effect of over 65% in size
# Target sequence (O75874 whole entry R132H, stated change not applied): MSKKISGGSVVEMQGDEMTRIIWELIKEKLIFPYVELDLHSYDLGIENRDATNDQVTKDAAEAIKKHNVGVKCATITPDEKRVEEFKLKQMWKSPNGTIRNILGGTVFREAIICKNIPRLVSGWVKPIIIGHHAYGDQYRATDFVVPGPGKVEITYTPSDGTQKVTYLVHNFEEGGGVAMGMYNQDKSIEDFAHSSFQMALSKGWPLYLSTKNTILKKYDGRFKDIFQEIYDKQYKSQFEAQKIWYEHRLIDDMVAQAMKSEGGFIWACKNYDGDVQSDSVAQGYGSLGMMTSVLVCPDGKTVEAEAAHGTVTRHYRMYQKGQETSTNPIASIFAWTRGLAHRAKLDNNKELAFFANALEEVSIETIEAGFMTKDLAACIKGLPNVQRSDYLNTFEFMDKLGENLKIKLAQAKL
#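 IDH1-R132H (0.5 ug/mL) preincubated 30 min with compound, then NADPH (0.016 mM) and alpha-KG (2 mM) added; 80 min at RT, pH 7.5. Remaining NADPH coupled via diaphorase/resazurin to fluorescence (540/590 nm); concentration-response curves normalized to no-enzyme control.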
# Pin1 inhibitor: qHTS Assay to Find Inhibitors of Pin1; Peptidyl-prolyl cis-trans isomerase NIMA-interacting 1 (Homo sapiens), Q13526; Pin1 FP peptide displacement, HiFluor488, 10 min; 390,000 tested, 0.009% active; Potency, µM (doses to about 115 µM), for the others: at the top dose activity, negative = inhibition, actives largely listed as inhibitors; active means well fitted inhibition curve with a large enough effect in the polarisation, with a control signal flat, not every such curve was filed as active; inconclusive means small, poorly fitted or top-dose-only effect, or effect the other way, or a change in a side signal; inactive means no such curve, though single readings can be large or run the other way; the % refers to the polarisation; further: potency means the concentration at half of the fitted maximal effect; on the % scale 0 is the no-effect control and ±100 the full control effect
# Target sequence (Q13526 whole entry, looked up): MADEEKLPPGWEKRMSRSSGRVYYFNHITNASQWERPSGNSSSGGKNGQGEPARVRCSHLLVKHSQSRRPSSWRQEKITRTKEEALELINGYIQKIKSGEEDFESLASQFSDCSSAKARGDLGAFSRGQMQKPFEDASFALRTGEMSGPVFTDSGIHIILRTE
# Active calls of the source: *; i = inactive; u = inconclusive; x = no result shown; [ ] = another dose, or the depositor's remark. A selection: hits, their analogues and other compounds. The true share with any hit is near 0.49%. Unless noted, the call rests on the fitted dose curve; in most records, active means well fitted curve in the direction sought with a large enough effect; inconclusive means small, poorly fitted or top-dose-only effect, or another doubt; inactive means no such curve, though single readings can be large; an effect the other way counts as inactive or inconclusive.
SMILES,Tb PGK inh,Vif-A3G inh,LDHA block,Vif-A3F inh,mIDH1 inhibitor,Pin1 inhibitor
CCN(C(=O)COC(=O)c1n[nH]c2ccccc12)C1CCCCC1,x,x,-11,x,x,x
COc1ccc(OC)c2sc(NC(=O)CCS(=O)(=O)c3ccccc3)nc12,3%,11µM*,1,3%,-7%,u
O=C1NC(=Nc2ccc(O)cc2)S/C1=C/c1ccco1,-9%,11µM*,-3,-1%,-4%,3%
CCCn1c(=O)[nH]c(=O)c2c1nc(-c1ccc(C)cc1)n2CCN1CCOCC1,x,x,4,x,x,x
CN(C)CCCNCC(=O)Nc1ccccc1N1CCOCC1,-2%,0%,-32*,0%,2%,-13%
CCN1c2ccccc2NC2C1C(C(C)=O)C(=O)N2c1ccc(Cl)cc1 (configuration not stated),-4%[11.5 µM],u,13,22µM*,1%,u
COC(=O)c1[nH]c(C)c(/C(O)=C2\C(=O)C(=O)N(CCCn3ccnc3)C2c2cccc(OC)c2)c1C (configuration not stated),x,x,-40*,x,x,x
CCN(CC)C(=O)c1ccc(/C=C/c2c[nH]c3ccccc23)[n+](C)c1,i,u,-5,13µM*,2%,u
ClCc1nc2ccccc2n1Cc1ccccc1,6%,u,-3,5.6µM*,-5%,-5%
O=[N+]([O-])c1cccc(CN2CCN(Cc3ccco3)CC2)c1,-4%,-1%,-43*,-3%,-8%,-10%
CS(=O)(=O)c1ccc(Cl)c(NC(=O)Cn2cc(C(F)(F)F)cc(Cl)c2=O)c1,x,x,10,x,x,x
COc1ccc(Br)cc1CN1CCCCCCC1,-5%,-9%,-30*,-3%,6%,3%
CCCn1cc(S(=O)(=O)c2ccccc2)c(=O)c2cc(F)c(N3CCCCC3)cc21,-2%,4%,-8,3%,-4%,2%
Cc1cccc(C(=O)NC(=S)N2CCc3ccccc3C2)c1,2%,1%,-3,8.9µM*,-3%,5%
Cc1ccc(NC(=O)CSc2ccccc2NC(=O)c2cccc(Cl)c2)cc1Cl,-4%,-61%,-8,11µM*,6%,17%
CCOC(=O)CN1C=C(c2ccc3ccccc3n2)C(C[N+](=O)[O-])c2ccccc21 (configuration not stated),4%,13µM*,15,u,7%,u
CC1(C)Cc2c(c(N3CCOCC3)nc3sc4c(NCc5ccccc5)nnnc4c23)CS1,i,0%,1,-2%,-2%,13%
COc1ccc(/C=C2\C(=O)ON=C2c2ccccc2)cc1OC,-8%,-12%,-50*,-12%,7%,3%
Cc1ccc(COc2ccc3ccccc3c2CNCC(O)c2ccccc2)cc1 (configuration not stated),x,x,3,x,x,x
CCOc1ccccc1C1C(C#N)=C(SCC(=O)Nc2ccc(C)cc2)NC2=C1C(=O)CCC2 (configuration not stated),x,x,12,x,x,x
Cc1c(Cl)cccc1-c1ccc(/C=C(\C#N)c2nc3ccccc3[nH]2)o1,-6%,u,12,13µM*,-4%,u
Cc1nn2c(C(F)F)cc(-c3ccc(F)cc3)nc2c1Br,x,x,7,x,x,x
CCOc1cc([N+](=O)[O-])cc2c1C(=O)Nc1ccccc1O2,i,u,0,22µM*,-1%,u
N#C/C(=C/c1ccc(N2CCOCC2)o1)C(=O)NC1CCCCC1,3%,11µM*,-3,22µM*,3%,u
CCC(Sc1nc(C)cc(C)n1)C(=O)NC1=NN=C(c2ccc(C)cc2)CS1 (configuration not stated),-2%,-15%,-4,-18%,46µM*,-1%
SMILES,Tb PGK inh,Vif-A3G inh,LDHA block,Vif-A3F inh,mIDH1 inhibitor,Pin1 inhibitor
CCN1CCN(CCNC(=O)c2cc(-c3ccc(NC(C)=O)cc3)nc3ccccc23)CC1,x,x,25,x,x,x
CC(=O)Nc1ccc(NC(=O)C2CCN(c3ccc(C(F)(F)F)cn3)CC2)cc1,-5%,1%,-4,-2%,8%,2%
CCOc1cc(C2c3c(-c4ccccc4)n[nH]c3C(=O)N2c2ccc(C(=O)O)cc2)ccc1O (configuration not stated),-6%,9%,-13,-3%,-7%,-11%
CCCCNC(=O)c1cccc(Cl)c1,x,x,7,x,x,x
CC(=O)N(C(C)=O)c1ncnc2c1c(-c1ccc(Cl)cc1)nn2C(C)(C)C,-5%,-1%,-48*,10%,3%,-5%
Cc1ccc(-c2cc(C(F)F)n3nc(C)c(Br)c3n2)cc1,x,x,-34*,x,x,x
Cc1ccc(CNc2ccc3c(c2)OCO3)cc1,-18%,22µM*,26,25µM*,15%,u
N#C/C(=C\C=C\c1ccccc1[N+](=O)[O-])C(=O)NCc1ccccc1,i,-23%,-4,4%,15%,-2%
CCC/C=N/NC(=O)c1[nH]c2c([N+](=O)[O-])cccc2c1C,i,7.1µM*,-6,9%,8%,-3%
CN(CCOC(=O)/C=C/c1ccccc1)Cc1ccccc1,x,x,1,x,x,x
CCOc1ccc(/C=C(\C#N)C(=O)Nc2cccnc2)cc1,-8%,0%,-2,-1%,5%,-8%
Cc1ccc(Oc2ccc(NC(=O)Cn3cnnc3C#N)cc2)cc1,x,x,4,x,x,x
CN1C2CCC1/C(=C\c1ccc(F)cc1)C(=O)/C2=C/c1ccc(F)cc1,4%,-21%,-5,u,2%,0%
c1ccc2c(c1)nc(N1CCOCC1)c1nnnn12,i,0%,-1,3.2µM*,17%,u
COC(=O)Cn1c(Br)nc2c1c(=O)[nH]c(=O)n2C,x,x,-12,x,x,x
Cc1ccc(-c2n[nH]c3c2C(c2cccs2)N(c2ccc(Cl)cc2)C3=O)cc1 (configuration not stated),-7%,u,0,-7%,0%,13%
COc1ccc(NC(=O)CN2CCN(Cc3ccc4c(c3)OCO4)CC2)cc1OC,-2%,0%,-37*,2%,-11%,-3%
COc1cc(C(=O)N2CCC(C(=O)Nc3ccccc3)CC2)ccc1OCc1c(C)noc1C,x,x,4,x,x,x
CC(=O)NCc1ccc(-c2csc(Nc3ccc(Cl)cc3)n2)s1,x,x,10,x,x,x
CCNC(=S)N/N=C(\C)c1ccc(Cl)s1,3%,-3%,-4,-1%,4%,-5%
